ST2 IL33 inh: IL1RL1 inhibition; actives 2.3% (n = 78,000); inhibition, % for hits at 17 µM; AlphaLISA ST2-Fc/biotin-IL-33 interaction, 1 h; Q01638; in the data active = inhibition above about 30%
Target sequence (Q01638 whole entry, looked up): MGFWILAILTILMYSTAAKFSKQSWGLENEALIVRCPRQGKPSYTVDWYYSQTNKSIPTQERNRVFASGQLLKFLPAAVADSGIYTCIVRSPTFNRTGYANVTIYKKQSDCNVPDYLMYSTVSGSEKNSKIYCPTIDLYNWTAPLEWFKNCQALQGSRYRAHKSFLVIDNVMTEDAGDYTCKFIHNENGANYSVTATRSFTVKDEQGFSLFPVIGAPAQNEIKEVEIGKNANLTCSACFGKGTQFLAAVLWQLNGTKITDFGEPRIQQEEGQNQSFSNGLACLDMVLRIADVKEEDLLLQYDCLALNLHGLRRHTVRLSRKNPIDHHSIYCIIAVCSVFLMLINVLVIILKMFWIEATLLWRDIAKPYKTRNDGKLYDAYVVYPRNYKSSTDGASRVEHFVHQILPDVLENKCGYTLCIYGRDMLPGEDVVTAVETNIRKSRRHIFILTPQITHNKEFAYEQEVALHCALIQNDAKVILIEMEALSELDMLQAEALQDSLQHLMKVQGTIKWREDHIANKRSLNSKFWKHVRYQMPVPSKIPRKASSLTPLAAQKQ
A number is an active result; i = inactive; ! = not active in a repeat. Many of the other results were omitted from the sample, so hits are more common in it than they were.

SMILES	ST2 IL33 inh
COC(=O)C1=C(C)N=C2SCCC(=O)N2C1c1ccc(OCCC(C)C)c(OC)c1 (stereo not given)	i
CCCOc1ccc(C(=O)N2CCOCC2)cc1OC	i
COC(=O)c1cc2n(n1)CCCN(CC(C)c1ccccc1)C2 (stereo not given)	i
CCNc1ccc(Br)cc1-c1nc2ccccc2n(CC)c1=O	77%
O=C1CC(Nc2ccc(N3CCOCC3)cc2)C(=O)N1c1ccc2c(c1)OCO2 (stereo not given)	55%
CC(=O)N1CCC(C(=O)NC[C@@H]2C=C(C)[C@H](CC(=O)N3CCN(c4ccccn4)CC3)C[C@H]2C(C)C)CC1	i
O=[N+]([O-])c1cccc(CN2CCC(N3CCCCCC3)CC2)c1	i
Cc1nc2c(ccc3nc(NC(=O)c4ccc5c(c4)OCCO5)sc32)s1	i
O=C(Nc1nc(-c2cccs2)cs1)c1cc2ccccc2oc1=O	i
O=c1n(Cc2cccc(F)c2F)nc(C2CCNCC2)n1Cc1ccccc1	i
O=C(N[C@H]1CCN2C(=O)N(c3ccc(OC(F)(F)F)cc3)C(=O)[C@@H]2C1)c1ccncc1	i
Cc1csc2ncc(C(=O)Nc3ccccc3)c(=O)n12	i
CCC1CCCCN1S(=O)(=O)c1ccc2[nH]c(=O)cc(C(=O)NC3CC3)c2c1 (stereo not given)	i
Cc1cc(Br)cc2c1N(C)C(=O)/C2=C1\SC(=Nc2ccc(F)cc2)NC1=O	33.0%
O=C(NC(c1ccccc1)c1ccccc1)c1cnc2n(c1=O)CCS2	i
COc1ccccc1/C=C/C1=NC(=C\c2cccc(Cl)c2Cl)/C(=O)O1	i
CC(C)CC(NC(=O)c1ccc2c(c1)OCCN2C)c1nnc2n1CCNCC2 (stereo not given)	i
Cc1nc2c(ccc3nc(NC(=O)c4c(F)cccc4F)sc32)s1	i
COc1cc(Br)c(/C=C2\C(=O)N(c3cccc(Cl)c3)N=C2C)cc1OC	i
Cc1ccc([N+](=O)[O-])cc1S(=O)(=O)Nc1cccc(C(=O)O)c1	i
O=[N+]([O-])c1cccc(-c2nc(-c3ccc(Br)cc3)no2)c1	i
COc1ccc(/C=C2\N=C(c3ccc(C)c([N+](=O)[O-])c3)OC2=O)cc1	i
N#C/C(=C\c1ccc2c(c1)OCO2)c1nc2ccccc2[nH]1	i
O=[N+]([O-])c1cccc(C=Nc2ccccc2Cl)c1O	i
COc1ccc2nc3oc(C(=O)Nc4ccc(F)cc4F)cc3cc2c1	i
SMILES	ST2 IL33 inh
Cc1ccc(Cn2c(NCc3ccccc3)nc3c2c(=O)n(C)c(=O)n3C)cc1	i
O=C(Nc1c(Cl)cccc1Cl)C1(c2ccccc2)CCOCC1	i
O=C(O)C1(O)CCN(c2ncc(Cl)cc2Cl)CC1	i
CCOC(=O)C1C(=O)C=C(c2ccc(OC)c(OC)c2)CC1c1ccccc1OC (stereo not given)	i
Cc1ccc(S(=O)(=O)N2CCN(S(C)(=O)=O)C2c2ccccc2)cc1 (stereo not given)	i
CCCCOC(=O)Nc1ccc(OC)cc1[N+](=O)[O-]	47%
O=C1N=c2ccccc2=C1c1sc(Nc2ccc(Br)cc2)nc1O	40.0%
O=C(O)c1ccc2c(c1)C(=O)N(c1cccc(Cl)c1)C2=O	i
CC(C)Cc1ccc(S(=O)(=O)Nc2ccccc2)cc1	i
O=C(Nc1ccc(-c2nc3ncccc3o2)cc1)c1cccnc1	i
COc1ccc(S(=O)(=O)N2CCC(C(=O)N3CCC(Cc4ccccc4)CC3)CC2)cc1	i
O=C1[C@@H]2C3c4ccccc4C(Br)(c4ccccc43)[C@@H]2C(=O)N1c1ccc([N+](=O)[O-])cc1	34%
COc1ccc(N2CCN(Cc3cc(OC)c(O)c([N+](=O)[O-])c3)CC2)cc1	i
Cc1ccc(SC2=C(N3CCOCC3)C(=O)N(c3cc(C)cc(C)c3)C2=O)cc1	43%
Cc1nc2c(ccc3nc(NC(=O)c4ccc(OC(C)C)cc4)sc32)s1	i
COc1cc(NC(=O)c2ccccc2)c(Cl)cc1NC(C)=O	i
CC1CCc2c(sc(NC(=O)c3ccc(Br)o3)c2C(N)=O)C1 (stereo not given)	i
COCC(=O)NC[C@@H]1C=C(C)[C@H](CC(=O)O)C[C@H]1C(C)C	32%
COC(=O)C1C(=O)C2=C(CC1C)NC(C)=C(C(=O)OC1CCCC1)C2c1cccc(Cl)c1 (stereo not given)	i
COc1ccc(N2CCN(S(=O)(=O)c3ccc(OC)c(OC)c3)CC2)cc1	i
COc1ccc(NC(=O)c2ccccc2Sc2ccc([N+](=O)[O-])cc2)cc1	i
COc1cc(C2NC(=O)CCC2[N+](=O)[O-])cc(Cl)c1O (stereo not given)	i
CCN1CCN(C(=O)c2ccc(CS(=O)(=O)c3ccc(OC)cc3)o2)CC1	i
COc1ccc(-c2cc3cc(Br)ccc3oc2=O)cc1	i
N#C/C(=C\c1ccc(Br)o1)c1nc(-c2ccc(Cl)cc2)cs1	31%
CCOc1ccc(Br)cc1/C=C(\C#N)c1nc2ccccc2[nH]1	i
O=C(O)c1cccc2c1NC(c1ccc(F)cc1)C1CC=CC21 (stereo not given)	50.0%
NC(=O)CSc1nc2c([nH]c3ccccc32)c(=O)n1-c1ccc(Cl)cc1	i
COc1ccc(S(=O)(=O)Nc2ccc(-c3csc(C)n3)cc2)cc1	i

Bioassay records as filed in PubChem BioAssay.
